# Measured values as given in PubChem BioAssay AID504333 (National Center for Advancing Translational Sciences (NCATS), 2011).
# About 16,000 (4.4%) of roughly 360,000 compounds were called active. Where a call stands in place of a potency, no number is given. Not shown: some 9% with an inconclusive outcome. Calls come from the whole dose curve; as a rule, active = well fitted inhibition curve with a large enough effect; inconclusive = small, poorly fitted or top-dose-only effect; inactive = no such curve, though single readings can be large or run the other way. For the sample, actives were picked, then their nearest neighbours and some compounds at random.
# Target: Bromodomain adjacent to zinc finger domain protein 2B (Homo sapiens) (UniProt Q9UIF8)
# Sequence (Q9UIF8 whole entry, looked up, the tested form may be a part): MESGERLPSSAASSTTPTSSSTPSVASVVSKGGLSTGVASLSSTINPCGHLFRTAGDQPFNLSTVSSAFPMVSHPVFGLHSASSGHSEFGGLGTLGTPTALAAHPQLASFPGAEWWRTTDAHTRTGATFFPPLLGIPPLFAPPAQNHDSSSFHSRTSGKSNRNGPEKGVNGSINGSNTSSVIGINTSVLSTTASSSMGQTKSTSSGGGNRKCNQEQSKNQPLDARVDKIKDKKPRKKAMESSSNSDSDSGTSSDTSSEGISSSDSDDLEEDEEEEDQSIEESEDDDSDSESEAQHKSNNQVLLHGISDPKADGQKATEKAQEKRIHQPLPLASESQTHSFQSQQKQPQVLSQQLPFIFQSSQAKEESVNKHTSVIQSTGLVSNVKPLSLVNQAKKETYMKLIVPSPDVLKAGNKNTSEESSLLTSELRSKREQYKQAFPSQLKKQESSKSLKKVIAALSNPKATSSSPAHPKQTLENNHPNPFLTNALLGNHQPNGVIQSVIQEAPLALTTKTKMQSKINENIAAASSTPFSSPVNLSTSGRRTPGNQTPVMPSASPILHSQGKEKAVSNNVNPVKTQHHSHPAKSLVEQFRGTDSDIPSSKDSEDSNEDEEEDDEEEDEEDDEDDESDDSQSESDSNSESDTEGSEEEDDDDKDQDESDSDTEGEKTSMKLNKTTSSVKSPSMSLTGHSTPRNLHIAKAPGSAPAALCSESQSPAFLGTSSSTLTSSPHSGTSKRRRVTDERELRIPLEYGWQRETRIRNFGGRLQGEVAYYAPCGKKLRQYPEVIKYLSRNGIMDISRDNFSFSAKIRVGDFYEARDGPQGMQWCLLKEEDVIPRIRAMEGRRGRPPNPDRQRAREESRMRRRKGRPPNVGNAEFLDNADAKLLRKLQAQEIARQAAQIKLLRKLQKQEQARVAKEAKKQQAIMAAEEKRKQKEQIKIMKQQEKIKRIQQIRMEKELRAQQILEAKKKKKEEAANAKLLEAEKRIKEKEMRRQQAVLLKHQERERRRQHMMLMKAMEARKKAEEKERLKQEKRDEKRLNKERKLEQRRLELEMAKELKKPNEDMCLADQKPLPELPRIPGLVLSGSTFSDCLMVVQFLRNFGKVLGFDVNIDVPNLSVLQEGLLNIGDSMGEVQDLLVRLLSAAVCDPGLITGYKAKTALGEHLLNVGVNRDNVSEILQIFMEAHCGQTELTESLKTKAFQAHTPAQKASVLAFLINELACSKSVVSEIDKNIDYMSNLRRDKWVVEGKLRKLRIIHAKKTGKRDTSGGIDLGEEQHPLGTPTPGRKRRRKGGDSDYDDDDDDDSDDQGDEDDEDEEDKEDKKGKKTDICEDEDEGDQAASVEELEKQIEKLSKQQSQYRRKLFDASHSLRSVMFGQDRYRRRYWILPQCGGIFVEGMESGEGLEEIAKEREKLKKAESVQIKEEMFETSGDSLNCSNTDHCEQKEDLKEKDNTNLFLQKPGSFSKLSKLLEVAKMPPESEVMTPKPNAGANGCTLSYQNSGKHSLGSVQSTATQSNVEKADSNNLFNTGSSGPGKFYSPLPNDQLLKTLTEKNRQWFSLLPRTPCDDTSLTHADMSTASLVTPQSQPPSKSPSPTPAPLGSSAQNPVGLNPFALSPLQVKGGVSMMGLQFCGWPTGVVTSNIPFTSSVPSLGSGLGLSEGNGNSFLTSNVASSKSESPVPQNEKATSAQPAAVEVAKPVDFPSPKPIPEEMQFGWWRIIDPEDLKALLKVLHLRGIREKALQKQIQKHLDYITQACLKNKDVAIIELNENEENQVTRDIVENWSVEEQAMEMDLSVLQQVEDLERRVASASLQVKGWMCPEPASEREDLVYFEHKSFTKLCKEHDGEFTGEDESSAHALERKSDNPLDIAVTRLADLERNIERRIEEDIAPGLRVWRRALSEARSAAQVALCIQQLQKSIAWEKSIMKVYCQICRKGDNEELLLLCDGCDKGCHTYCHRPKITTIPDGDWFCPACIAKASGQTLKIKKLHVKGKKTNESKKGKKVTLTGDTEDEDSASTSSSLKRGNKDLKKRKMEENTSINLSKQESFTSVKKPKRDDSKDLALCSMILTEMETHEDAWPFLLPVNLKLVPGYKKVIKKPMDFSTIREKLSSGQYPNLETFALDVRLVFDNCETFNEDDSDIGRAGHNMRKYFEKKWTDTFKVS
# Assay: qHTS Assay for Inhibitors of BAZ2B; note: nearly all actives have a fitted effect of over 60% in size
# Conditions: AlphaScreen BAZ2B-H3K14Ac peptide displacement; series mostly up to 114 µM
# How it was run: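 Protein-peptide AlphaScreen: BAZ2B 50 nM, b-H3K14Ac 50 nM, 1x PBS pH 7.4 + 0.01% Tween-20. Preincubation 30 min RT; cpd 30 min RT (top 110 uM); beads 20 min RT, light-protected.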
# Potency is the fitted concentration of half-maximal effect.
row,SMILES,Potency
1,CCOc1ccc(CNC(=O)Cn2cc3c(n2)-c2c(oc(C(=O)N4CCCC4)c2C)CC3)cc1,inactive
2,O=C(O)c1ccc2c(c1)C(=O)N(NC(=O)c1ccc(O)cc1)C2=O,inactive
3,COc1cccc(NC(=O)Nc2ccc3c(c2)N(C)C(=O)c2ccccc2S3)c1,inactive
4,CC1CCC2(CC1)N=C(c1ccccc1)C(=O)N2CC(=O)Nc1ccc(F)c(Cl)c1 (stereo not drawn),inactive
5,O=C(CSc1nc(Nc2ccc(F)c(F)c2)c2ccccc2n1)c1ccc(Cl)cc1,inactive
6,COc1ccc(/C=C/C(=O)N2CCCC2)cc1OC,inactive
7,Nc1ccccc1SC(C[N+](=O)[O-])c1ccccc1 (stereo not drawn),44.7 µM (active)
8,COc1cccc(CNC(=O)CSc2c3c(nc4cc(Cl)ccc24)CCCC3)c1,inactive
9,CCCc1cc(=O)n2[nH]c(NCc3ccc(CC)cc3)nc2n1,inactive
10,COc1ccc(CCNc2ncnc3onc(-c4ccc(Cl)cc4)c23)c(OC)c1,inactive
11,COc1ccccc1CNC(=O)CCn1c(=O)c2ccccc2n(CC(=O)Nc2ccc(Br)cc2F)c1=O,inactive
12,COc1ccc(-c2csc(NC(=O)COC(=O)Cc3ccc(Cl)cc3Cl)n2)cc1,inactive
13,O=C(c1ccc2c(c1)N(Cc1ccccc1)C(=O)c1ccccc1S2(=O)=O)N1CCC(Cc2ccccc2)CC1,inactive
14,O=c1[nH]n2c(-c3ccccc3)nc(O)c2c2ccccc12,inactive
15,O=[N+]([O-])c1ccc(N2CCN(c3ccc(O)cc3)CC2)c(Cl)c1,20 µM (active)
16,Cc1ccc(-c2cc(C(F)(F)F)c(C#N)c(SCC(=O)Nc3ccccc3)n2)cc1,inactive
17,N#Cc1ccc(OCc2nnc(-c3ccc([N+](=O)[O-])cc3)o2)cc1,inactive
18,C/C=C(/C)C(=O)Nc1cccc(C2=NOC3(C2)C[C@@H](C(N)=O)N(C(=O)C2(C)CC2)C3)c1 (stereo partly drawn),inactive
19,COc1ccccc1CNS(=O)(=O)c1cc(Br)cc2c1N(C(C)=O)C(C)C2 (stereo not drawn),inactive
20,Cc1ccc(Nc2nnc(-c3ccc(C)c(S(=O)(=O)N4CCCCC4)c3)c3ccccc23)cc1,inactive
21,Cc1cc(C)cc(-n2c(SCC(=O)NCC3CCCO3)nc3c([nH]c4ccccc43)c2=O)c1 (stereo not drawn),inactive
22,Cc1cccc(C2c3[nH]c4ccccc4c3CCN2C(=O)c2cc(-c3cccn3C)n[nH]2)n1 (stereo not drawn),12.6 µM (active)
23,CN(C(=O)COC(=O)c1nc(Cl)ccc1Cl)C1CCS(=O)(=O)C1 (stereo not drawn),inactive
24,Cc1ccc(CCCOC(=O)C[N+]2(C)CCCCC2)cc1,inactive
25,COc1ccc(/C=C(/CC(=O)Nc2ccc(C)cc2)c2nc3ccccc3s2)cc1,inactive
26,CCc1nnc(NC(=O)c2nc3nccc(C)n3n2)s1,70.8 µM (active)
27,Cc1ccc(CN2CCC(CNC(=O)c3cnn(-c4ccc(C)cc4)c3C3CCN(C(=O)OC(C)(C)C)CC3)CC2)cc1,inactive
28,Cc1cc(Nc2ccccc2)n(C(=O)c2ccc(N)cc2)n1,inactive
